Data published in PubChem BioAssay.
Activity calls are given as the source filed them. How the calls were made is not given here.

What follows are compounds tested against Pantothenate synthetase (Mycobacterium tuberculosis (strain ATCC 25618 / H37Rv)) (UniProt P9WIL5) (assay: Coupled enzyme confirmation of inhibitors against recombinant Mtb PanC (AID 375;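 further: 0% = full reaction with vehicle and 100% = no enzyme background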)). Conditions: coupled enzyme assay; at 10 µM, hits give high values.
Chain of Pantothenate synthetase (Mycobacterium tuberculosis (strain ATCC 25618 / H37Rv)) (P9WIL5 whole entry, looked up): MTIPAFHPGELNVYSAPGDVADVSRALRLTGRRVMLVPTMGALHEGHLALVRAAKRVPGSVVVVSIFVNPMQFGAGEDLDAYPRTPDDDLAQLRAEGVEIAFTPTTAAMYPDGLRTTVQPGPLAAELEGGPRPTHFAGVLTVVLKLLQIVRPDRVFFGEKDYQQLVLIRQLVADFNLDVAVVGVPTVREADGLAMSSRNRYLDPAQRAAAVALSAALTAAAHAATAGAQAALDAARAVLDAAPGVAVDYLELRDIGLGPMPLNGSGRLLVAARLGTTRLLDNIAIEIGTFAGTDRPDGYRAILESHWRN

SMILES | inhibition
CC(C)Cn1c(CN2CCN(c3ccccc3F)CC2)nc2c1c(=O)[nH]c(=O)n2C | 0% (inactive)
Cc1ccc(C(C(=O)NC(C)(C)C)N(C(=O)c2csnn2)c2cccc(F)c2)o1 (stereo not drawn) | 0% (inactive)
O=C(CSc1nnc(-c2cccnc2)o1)OC1CCCCC1 | 0% (inactive)
CCc1cccc(NC(=O)CN(C)S(=O)(=O)c2cccc3nsnc23)c1 | 12% (inactive)
COCC(=O)Nc1cc(OC)ccc1OC | 3% (inactive)
O=C(O)CC(C(=O)Nc1cccc(C(F)(F)F)c1)C1CCCO1 (stereo not drawn) | 1% (inactive)
O=C(COc1ccc(F)cc1)Nc1ccc(-n2cnnn2)cc1 | 0% (inactive)
O=C(O)CCCC(=O)Nc1ccc(Br)cc1C(=O)O | 0% (inactive)
O=C(O)c1cc(Cl)c(Cl)cc1C(=O)N1CCCC1 | 1% (inactive)
CCOC(=O)c1cc2sc(C)cc2n1CC(=O)Nc1cccc(C)c1C | 0% (inactive)
CCOC(=O)CSc1nnc(NCC(=O)OC(C)C)c(=O)[nH]1 | 4% (inactive)
O=C(CSc1nnc(-c2cccnc2)o1)Nc1ccccn1 | 0% (inactive)
COc1ccccc1OCC(O)COC(N)=O (stereo not drawn) | 6% (inactive)
COc1ccc(CC(=O)Nc2c3c(nn2-c2cccc(Cl)c2)CS(=O)C3)cc1 (stereo not drawn) | 7% (inactive)
Cc1cc(C)n(-c2ccc3cccc(NS(C)(=O)=O)c3n2)n1 | 0% (inactive)
CC(C)(C)C(=O)CNS(=O)(=O)c1ccc(S(=O)(=O)NC2CCCC2)cc1 | 0% (inactive)
COc1cc(OC)cc(OCC(O)Cn2cnc(-c3ccccc3)c2)c1 (stereo not drawn) | 0% (inactive)
O=C(c1ccccc1Oc1nnnn1-c1ccccc1)N1CCOCC1 | 0% (inactive)
